# Screens from PubChem BioAssay.
# An excerpt weighted towards active compounds, which were near 21% of everything screened.
# Pf growth 48h: Primary qHTS for delayed death inhibitors of the malarial parasite plastid, 48 hour incubation. P. falciparum luciferase growth in erythrocytes, 48 h. Potency, µM (top dose mostly 28.7 µM), inactives show top-dose activity change, negative = inhibition, usual class: inhibitors. actives 5.9% (n = 310,000); note: potency is the fitted concentration of half-maximal effect; % is set by controls: 0 for no effect and ±100 for the full control effect
#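 In quantitative HTS format, infected erythrocytes bearing luciferase-reporter parasites were treated for a single generation at 37 C. Luminescence after adding detection reagent served as the growth measure.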
# Pf growth 96h: Primary qHTS for delayed death inhibitors of the malarial parasite plastid, 96 hour incubation; P. falciparum luciferase reporter growth, 96 h; actives 6.9% (n = 320,000); AID 504834, 2011; Potency, µM (titrated, usually from 28.7 µM), for the others: at the highest dose activity change, negative = inhibition, hits mostly inhibitors; note: potency is the fitted concentration of half-maximal effect; % is set by controls: 0 for no effect and ±100 for the full control effect
#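 Cell-based qHTS: luciferase-tagged P. falciparum in erythrocytes (2% hematocrit, 0.05% parasitemia final) incubated with compounds for 96 hours, 37 C, 5% CO2; luciferase detection reagent then added and luminescence measured.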
# CHX counter: Cycloheximide Counterscreen for Small Molecule Inhibitors of Shiga Toxin. cell reporter, cycloheximide protein synthesis inhibition counterscreen. max response, %. actives 12% (n = 300,000); in the data active = max response mostly above about 13%, no sharp cut-off; inactive = mostly below about 14%; note: read at 38.3 µM for the half of the compounds with a filed dose; 0% is about no effect
# Shiga toxin inh: A qHTS for Small Molecule Inhibitors of Shiga Toxin. actives 9.2% (n = 290,000). Vero cells, Shiga toxin protein synthesis inhibition reporter. inhibition, % at 38.7 µM; in the data active = inhibition mostly above about 28%, no sharp cut-off; inactive = mostly below about 43%; note: 0% is about no effect
# NS1 inh: qHTS Assay for Inhibitors of Influenza NS1 Protein Function. Potency, µM (titrated, usually from 46.1 µM), for the others: at the top dose activity, positive = more growth. actives 0.4% (n = 270,000). AID 2326, 2010; calls by dose curve; note: potency is the fitted concentration of half-maximal effect; actives are rising curves; nearly all actives have a fitted effect of over 50% in size
#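 S. cerevisiae expressing influenza A NS1, grown in glucose, washed, then diluted 1:100 into pH 6.0 -URA galactose medium with 23 nl compound. Growth recovery read as OD600; NS1-free strain serves as control.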
# * hit, by the source's call; i = inactive; ? = inconclusive; . = not tested or not shown; [ ] = dose if it differs, or a comment. Unless noted, calls come from the whole dose curve; as a rule, active = well fitted inhibition curve with a large enough effect; inconclusive = small, poorly fitted or top-dose-only effect, or another doubt; inactive = no such curve, though single readings can be large or run the other way.
SMILES,Pf growth 48h,Pf growth 96h,CHX counter,Shiga toxin inh,NS1 inh
CC(=O)c1cc2c(cc1NC(=O)c1ccc(Cl)cc1)OCCO2,36%,-27%,-2,.,9%
Cc1cc(C)n(-c2ccc(C(=O)O)cc2)n1,22%,1.9µM*,-2,-5,-3%
Cc1ccc(S(=O)(=O)N2CCC(C(=O)OC(C)C(=O)NC3CCCCC3C)CC2)cc1 (stereo not given),-27%,?,.,.,.
COC(=O)c1[nH]c2ccc(C)cc2c1NC(=O)CN1CCCC(C)(C)C1,?,12µM*,-4,-12,2%
COCCNC(=O)c1sc2nc(-c3ccccc3)cn2c1C,56%,52%,29*,70*,-7%
COc1ccc(C(C)(C)C)cc1NC(=O)c1ccc2ncsc2c1,20%,?,27*,72*,-9%
C=CCCCCCCCCC(=O)O,-3%,-14%,6,-2,.
CN1CCN(CCCC(=O)c2ccc(C3CCCC3)cc2)CC1,-9%,?,29*,54*,7%
CCN(C(=O)CN1CCN(S(=O)(=O)c2cc(Cl)ccc2Cl)CC1)c1c(N)n(Cc2ccccc2)c(=O)[nH]c1=O,-14%,?,-3,10,-27%
COc1ccc(CN2CC(C(=O)NCCc3ccc(C)cc3)CC2=O)cc1 (stereo not given),-2%,-2%,3,-16,4%
CCCNC(=O)CN(C)S(=O)(=O)c1c(C)cc(C)cc1C,7.4µM*,10µM*,-2,-1,-7%
CCOC(=O)N1CCC(N2C(=O)c3ccccc3C2Nc2ccc3c(c2)OCCO3)CC1 (stereo not given),.,39%,161*,128*,-40%
Cc1cccc(CN2CCC(C(=O)Nc3ccc(Oc4cccnc4)cc3)CC2)c1,13µM*,14%,-3,-1,1%
COc1ccc(CNC(=O)COC(=O)c2cccs2)cc1,40%,1%,27*,47*,-21%
Cn1c(N2CCN(c3ccccn3)CC2)nc2c1c(=O)n(Cc1ccc(Cl)cc1)c(=O)n2C,12µM*,.,-1,-6,13%
COC(=O)c1ccc2nc(NC(=O)C3CC3)sc2c1,90%,52%,49*,155*,-12%
CCOC(=O)CCCNC(=O)CCNC(=O)c1ccc(OC(C)C)cc1,-7%,.,17*,54*,13%
CN(C)c1ccc(C=Nc2ccc(N(C)C)cc2)cc1,?,-19%,36*,78*,-9%
Cc1cnc(CNC(=O)c2ccc3oc(Cc4ccccc4)nc3c2)[nH]1,-14%,-16%,21,12,5%
CCOC(=O)C1CCN(CC(=O)Nc2c(C(=O)OC)[nH]c3ccc(Cl)cc23)CC1,13µM*,?,-3,-11,-18%
COCCN(Cc1ccc(F)cc1)C(=O)c1cc2ccccc2oc1=O,6%,32%,13,16,19%
COC(=O)c1cc(C(=O)Nc2nc3ccccc3[nH]2)cc([N+](=O)[O-])c1,?,?,16,49*,-8%
Oc1c(Br)cc(Br)cc1CNc1nccs1,20%,3%,-2,-8,-5%
O=[N+]([O-])c1cccc(/C=N\NC2=CS(=O)(=O)C=C2)c1,.,.,.,.,-3%
COc1ccc(OC)c(N/C(=N/c2nc(C)cc(C)n2)NC(C)=O)c1,11%,11%,-2,-3,3%
SMILES,Pf growth 48h,Pf growth 96h,CHX counter,Shiga toxin inh,NS1 inh
CCn1c(Cc2ccccc2)nnc1SCC(=O)c1c(N)n(C2CC2)c(=O)[nH]c1=O,?,9.3µM*,.,.,.
O=C(Nc1cc(S(=O)(=O)N2CCOCC2)ccc1N1CCCC1)C1COc2ccccc2O1 (stereo not given),-27%,?,-2,17,?
COc1cccc(C(C(=O)NC2CCCCC2)N(C(=O)Cc2cccs2)c2ccc(-n3cnnn3)c(OC)c2)c1 (stereo not given),10µM*,5%,-1,-4,15%
Cc1ccc2c(CSc3nc4ccccc4c(=O)n3CCCO)cc(=O)oc2c1,.,.,.,.,-36%
Cc1ccc2nc3c(cc(C(=O)NCCN4CCOCC4)c(=N)n3CCCN3CCOCC3)c(=O)n2c1,12µM*,?,-6,-5,6%
CC1(NC(=O)C2CCN(C(=O)Nc3ccccc3)CC2)CCS(=O)(=O)C1 (stereo not given),36%,50%,1,1,2%
CCOc1nc(S(=O)(=O)c2ccc(C)cc2)c(Cl)s1,0%,0%[5.75 µM],1,16,1%
Cc1ccc2cc(CN(C(=O)c3ccco3)c3ccccc3)c(=O)[nH]c2c1,-10%,?,23*,30,6%
O=C(COC(=O)c1ccc(S(=O)(=O)NCc2ccco2)cc1)Nc1ccccc1OC(F)F,18%,12%,67*,74*,-1%
CCC(C)N1C(=O)CN(C2CCCCCC2)C(=O)C1c1ccccc1F (stereo not given),-27%,?,7,-7,.
Cc1ccc(-c2c(C)cc3oc(=O)cc(-c4ccccc4)c3c2C)cc1,.,.,16,i,.
CCc1c(C)sc(NC(=O)C2CCCO2)c1C#N (stereo not given),50%,34%,17*,19,4%
CCOC(=O)c1ccc2[nH]cc(C(C)=O)c(=O)c2c1,4.7µM*,3%,0,-1,-4%
Cc1nn(C)cc1CN1CCCC(C(=O)c2ccc(-c3ccccc3)c(F)c2)C1 (stereo not given),15µM*,0%,-2,-16,-3%
COc1cc([N+](=O)[O-])cc(/C=N/N(CCC#N)C(C)=O)c1O,4%,20%,-6,-9,3%
O=[N+]([O-])c1cc(/C=N/Nc2nc(N3CCOCC3)nc(N3CCOCC3)n2)ccc1Cl,5%,-9%,-2,-10,2%
Cc1ccc(S(=O)(=O)N2CCN(CC(=O)N/N=C/c3ccccc3OCC(=O)O)CC2)cc1,-4%,6%,-1,3,3%
O=C(O)CSc1nnc(-c2ccccc2)c(-c2ccccc2)n1,-1%,2%,-3,5,3%
CC(C)N1CCC(N2CCN(CCCc3ccccc3)CC2CCO)CC1 (stereo not given),?,?,-1,13,2%
Cc1nn(Cc2ccccc2)c(C)c1C(=O)NCc1ccccc1,22%,-1%,6,30,.
O=C(c1cccc(Br)c1)N1CCCC1,.,19%,1,-11,-3%
Cc1nc(Cl)sc1C(=O)Nc1ccc2ccccc2c1,187%,248%,66*,192*,-12%
CC1(CCBr)C(=O)N(c2ccccc2)c2ccccc21 (stereo not given),-13%,13µM*,-3,.,17%
Cc1ccc(NC(=S)N/C(=N/S(=O)(=O)c2ccccc2)c2ccccc2)cc1,183%,.,49*,90*,-8%
